# Assay results from the supplement of paper PMC10037445.
# Whole data set: some 2,900 compounds, median “NF-kB SEAP reporter activity, fold change vs agonist alone” near 0.99, cut for the highest 2% near 2.6. This excerpt belongs to a sample that is enriched for the highest values.
# Experiments:
# RAW-Dual [1] = experiment: NF-kB SEAP reporter activity, fold change vs agonist alone; higher = enhanced NF-kB activity; details: library stock concentration (final ~1000-fold dilution): 10 mM
# Summary of the method: (§1)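 Reporter activity is given as fold change relative to agonist-alone wells. To measure it, 50 nL of library stock was pin-tooled onto RAW-Dual macrophages (50,000 cells/well, DMEM, 384-well plates), a PRR agonist followed 1 h later, and cells stayed at 37 °C, 5% CO2. Twenty hours on, supernatant was assayed for IRF (QuantiLuc luminescence) and NF-κB (QuantiBlue, 620 nm absorbance), and wells under 70% of agonist-control IncuCyte confluency in both mask sets were marked cytotoxic.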
# RAW-Dual [2] = experiment: NF-kB SEAP reporter activity, fold change vs agonist alone; cytotoxicity flag (confluency mask): not cytotoxic; higher = enhanced NF-kB activity
# Summary of the method: as §1
# RAW-Dual [3] = experiment: NF-kB SEAP reporter activity, fold change vs agonist alone; cytotoxicity flag (confluency mask): cytotoxic (confluency <70% of control); higher = enhanced NF-kB activity
# Summary of the method: as §1
# [4] = cytotoxicity flag (confluency mask): not cytotoxic, agonist: Imiquimod (TLR7) […]
# [5] = cytotoxicity flag (confluency mask): not cytotoxic, agonist: MPLA (TLR4) […]
# [6] = agonist: ODN 1826 (TLR9) 0.5 ug/mL
# [7] = agonist: Pam2CSK4 (TLR2/6) 0.1 ug/mL
# [8] = agonist: Pam3CSK4 (TLR2/1) 0.1 ug/mL
# [9] = cytotoxicity flag (confluency mask): cytotoxic (confluency <70% of control), agonist: Imiquimod (TLR7) […]
# [10] = cytotoxicity flag (confluency mask): cytotoxic (confluency <70% of control), agonist: MPLA (TLR4) […]
structure (smiles),measurement,setting,value
Cc1c[nH]c(-c2cnc(NCCNc3ccc(C#N)cn3)nc2-c2ccc(Cl)cc2Cl)n1,NF-kB SEAP reporter activity,RAW-Dual [1]; [4],2.12
same,NF-kB SEAP reporter activity,RAW-Dual [1]; [5],2.19
Cc1c[nH]c(-c2cnc(NCCNc3ccc(C#N)cn3)nc2-c2ccc(Cl)cc2Cl)n1 (library stock concentration (final ~1000-fold dilution): 10 mM),NF-kB SEAP reporter activity,RAW-Dual [2]; agonist: LPS (TLR4) 0.1 ug/mL,3.08
same,NF-kB SEAP reporter activity,RAW-Dual [2]; [6],2.65
same,NF-kB SEAP reporter activity,RAW-Dual [2]; [7],2.12
same,NF-kB SEAP reporter activity,RAW-Dual [2]; [8],2.9
Cc1c[nH]c(-c2cnc(NCCNc3ccc(C#N)cn3)nc2-c2ccc(Cl)cc2Cl)n1.Cl,NF-kB SEAP reporter activity,RAW-Dual [1]; [4],2.27
same,NF-kB SEAP reporter activity,RAW-Dual [1]; [5],2.2
Cc1c[nH]c(-c2cnc(NCCNc3ccc(C#N)cn3)nc2-c2ccc(Cl)cc2Cl)n1.Cl (library stock concentration (final ~1000-fold dilution): 10 mM),NF-kB SEAP reporter activity,RAW-Dual [2]; agonist: LPS (TLR4) 0.1 ug/mL,2.97
same,NF-kB SEAP reporter activity,RAW-Dual [2]; [6],2.78
same,NF-kB SEAP reporter activity,RAW-Dual [2]; [7],1.84
same,NF-kB SEAP reporter activity,RAW-Dual [2]; [8],3.48
CCOC(=O)Nc1ccc(NCc2ccc(F)cc2)nc1N.O=C(O)/C=C/C(=O)O,NF-kB SEAP reporter activity,RAW-Dual [1]; [4],0.871
same,NF-kB SEAP reporter activity,RAW-Dual [1]; [5],1.23
CCOC(=O)Nc1ccc(NCc2ccc(F)cc2)nc1N.O=C(O)/C=C/C(=O)O (library stock concentration (final ~1000-fold dilution): 10 mM),NF-kB SEAP reporter activity,RAW-Dual [2]; agonist: LPS (TLR4) 0.1 ug/mL,1.03
same,NF-kB SEAP reporter activity,RAW-Dual [2]; [6],1.1
same,NF-kB SEAP reporter activity,RAW-Dual [2]; [7],0.993
same,NF-kB SEAP reporter activity,RAW-Dual [2]; [8],1.01
CC(C)CN(CC(O)C(Cc1ccccc1)NC(=O)OC1COC2OCCC12)S(=O)(=O)c1ccc(N)cc1.CCO (stereo not drawn),NF-kB SEAP reporter activity,RAW-Dual [1]; [4],1.42
same,NF-kB SEAP reporter activity,RAW-Dual [1]; [5],1.49
CC(C)CN(CC(O)C(Cc1ccccc1)NC(=O)OC1COC2OCCC12)S(=O)(=O)c1ccc(N)cc1.CCO (stereo not drawn) (library stock concentration (final ~1000-fold dilution): 10 mM),NF-kB SEAP reporter activity,RAW-Dual [2]; agonist: LPS (TLR4) 0.1 ug/mL,1.78
same,NF-kB SEAP reporter activity,RAW-Dual [2]; [6],1.57
same,NF-kB SEAP reporter activity,RAW-Dual [2]; [7],1.42
same,NF-kB SEAP reporter activity,RAW-Dual [2]; [8],1.43
COc1ccc(Cn2c3ncnc4c(ncn4Cc4ccc(OC)cc4)c-3nc2=O)cc1 (library stock concentration (final ~1000-fold dilution): 10 mM),NF-kB SEAP reporter activity,RAW-Dual [2]; agonist: LPS (TLR4) 0.1 ug/mL,1.73
same,NF-kB SEAP reporter activity,RAW-Dual [2]; [6],1.45
same,NF-kB SEAP reporter activity,RAW-Dual [2]; [7],0.409
same,NF-kB SEAP reporter activity,RAW-Dual [2]; [8],0.8
COc1ccc(Cn2c3ncnc4c(ncn4Cc4ccc(OC)cc4)c-3nc2=O)cc1,NF-kB SEAP reporter activity,RAW-Dual [1]; [4],1.43
same,NF-kB SEAP reporter activity,RAW-Dual [1]; [5],2.08
CC(=O)c1ccc2c(c1)c1cc(C(C)=O)ccc1n2CCNC(C)C,NF-kB SEAP reporter activity,RAW-Dual [1]; [9],0.147
same,NF-kB SEAP reporter activity,RAW-Dual [1]; [10],0.242
CC(=O)c1ccc2c(c1)c1cc(C(C)=O)ccc1n2CCNC(C)C (library stock concentration (final ~1000-fold dilution): 10 mM),NF-kB SEAP reporter activity,RAW-Dual [3]; agonist: LPS (TLR4) 0.1 ug/mL,0.301
same,NF-kB SEAP reporter activity,RAW-Dual [3]; [6],0.193
same,NF-kB SEAP reporter activity,RAW-Dual [3]; [7],0.0764
same,NF-kB SEAP reporter activity,RAW-Dual [3]; [8],0.183
NC(=O)c1cccc(-c2cc(Nc3ccc(OC(F)(F)F)cc3)ncn2)c1,NF-kB SEAP reporter activity,RAW-Dual [1]; [4],1.24
same,NF-kB SEAP reporter activity,RAW-Dual [1]; [5],1.11
COc1cc(F)ccc1-c1ncnc(Nc2cccc(CS(C)(=N)=O)c2)n1 (stereo not drawn),NF-kB SEAP reporter activity,RAW-Dual [1]; [9],1.26
same,NF-kB SEAP reporter activity,RAW-Dual [1]; [10],1.31
COc1ccccc1-c1cc(Nc2cccc(CS(N)(=O)=O)c2)ncn1 (library stock concentration (final ~1000-fold dilution): 10 mM),NF-kB SEAP reporter activity,RAW-Dual [2]; agonist: LPS (TLR4) 0.1 ug/mL,2.67
same,NF-kB SEAP reporter activity,RAW-Dual [2]; [6],2.18
same,NF-kB SEAP reporter activity,RAW-Dual [2]; [7],0.783
same,NF-kB SEAP reporter activity,RAW-Dual [2]; [8],1.55
NC(=O)c1cccc(-c2cc(Nc3ccc(OC(F)(F)F)cc3)ncn2)c1 (library stock concentration (final ~1000-fold dilution): 10 mM),NF-kB SEAP reporter activity,RAW-Dual [2]; agonist: LPS (TLR4) 0.1 ug/mL,1.21
same,NF-kB SEAP reporter activity,RAW-Dual [2]; [6],0.672
same,NF-kB SEAP reporter activity,RAW-Dual [2]; [7],0.944
same,NF-kB SEAP reporter activity,RAW-Dual [2]; [8],0.869
COc1ccccc1-c1cc(Nc2cccc(CS(N)(=O)=O)c2)ncn1,NF-kB SEAP reporter activity,RAW-Dual [1]; [4],1.45
same,NF-kB SEAP reporter activity,RAW-Dual [1]; [5],2.59
COc1cc(F)ccc1-c1ncnc(Nc2cccc(CS(C)(=N)=O)c2)n1 (stereo not drawn) (library stock concentration (final ~1000-fold dilution): 10 mM),NF-kB SEAP reporter activity,RAW-Dual [3]; agonist: LPS (TLR4) 0.1 ug/mL,0.786
same,NF-kB SEAP reporter activity,RAW-Dual [3]; [6],1.4
same,NF-kB SEAP reporter activity,RAW-Dual [3]; [7],0.277
same,NF-kB SEAP reporter activity,RAW-Dual [3]; [8],0.421
CCOc1cc(=O)[nH]cc1-c1ccc(CC(=O)Nc2cc(C(C)(C)C(F)(F)F)on2)c(F)c1 (library stock concentration (final ~1000-fold dilution): 10 mM),NF-kB SEAP reporter activity,RAW-Dual [2]; agonist: LPS (TLR4) 0.1 ug/mL,0.538
same,NF-kB SEAP reporter activity,RAW-Dual [2]; [6],0.276
same,NF-kB SEAP reporter activity,RAW-Dual [2]; [7],0.163
same,NF-kB SEAP reporter activity,RAW-Dual [2]; [8],0.188
CCOc1cc(=O)[nH]cc1-c1ccc(CC(=O)Nc2cc(C(C)(C)C(F)(F)F)on2)c(F)c1,NF-kB SEAP reporter activity,RAW-Dual [1]; [4],0.281
same,NF-kB SEAP reporter activity,RAW-Dual [1]; [5],0.545
CC(C)=CCCC(C)(OC1OC(CO)C(O)C(O)C1O)C1CCC2(C)C1C(O)CC1C3(C)CCC(OC4OC(CO)C(O)C(O)C4OC4OC(CO)C(O)C(O)C4O)C(C)(C)C3CCC12C (stereo not drawn),NF-kB SEAP reporter activity,RAW-Dual [1]; [4],1.01
same,NF-kB SEAP reporter activity,RAW-Dual [1]; [5],1.02
CC(C)=CCCC(C)(OC1OC(CO)C(O)C(O)C1O)C1CCC2(C)C1C(O)CC1C3(C)CCC(OC4OC(CO)C(O)C(O)C4OC4OC(CO)C(O)C(O)C4O)C(C)(C)C3CCC12C (stereo not drawn) (library stock concentration (final ~1000-fold dilution): 10 mM),NF-kB SEAP reporter activity,RAW-Dual [2]; agonist: LPS (TLR4) 0.1 ug/mL,0.838
same,NF-kB SEAP reporter activity,RAW-Dual [2]; [6],1.11
same,NF-kB SEAP reporter activity,RAW-Dual [2]; [7],0.899
same,NF-kB SEAP reporter activity,RAW-Dual [2]; [8],1.02
CCCC(Nc1nc(-c2ccc(NC(=O)NCC)c(OC)c2)ncc1C)c1cccnc1 (stereo not drawn),NF-kB SEAP reporter activity,RAW-Dual [1]; [4],2.63
same,NF-kB SEAP reporter activity,RAW-Dual [1]; [5],2.57
CCCC(Nc1nc(-c2ccc(NC(=O)NCC)c(OC)c2)ncc1C)c1cccnc1 (stereo not drawn) (library stock concentration (final ~1000-fold dilution): 10 mM),NF-kB SEAP reporter activity,RAW-Dual [2]; agonist: LPS (TLR4) 0.1 ug/mL,5.93
same,NF-kB SEAP reporter activity,RAW-Dual [2]; [6],3.66
same,NF-kB SEAP reporter activity,RAW-Dual [2]; [7],2.2
same,NF-kB SEAP reporter activity,RAW-Dual [2]; [8],2.92
O=C(/C=C/c1ccc(O)c(O)c1/C=C/c1ccc(O)c(O)c1)OC(Cc1ccc(O)c(O)c1)C(=O)O (stereo not drawn),NF-kB SEAP reporter activity,RAW-Dual [1]; [4],0.405
same,NF-kB SEAP reporter activity,RAW-Dual [1]; [5],0.891
O=C(/C=C/c1ccc(O)c(O)c1/C=C/c1ccc(O)c(O)c1)OC(Cc1ccc(O)c(O)c1)C(=O)O (stereo not drawn) (library stock concentration (final ~1000-fold dilution): 10 mM),NF-kB SEAP reporter activity,RAW-Dual [2]; agonist: LPS (TLR4) 0.1 ug/mL,1.09
same,NF-kB SEAP reporter activity,RAW-Dual [2]; [6],0.836
same,NF-kB SEAP reporter activity,RAW-Dual [2]; [7],0.837
same,NF-kB SEAP reporter activity,RAW-Dual [2]; [8],0.289
